Measurements as given in paper PMC7862700, “An all-to-all approach to the identification of sequence-specific readers for epigenetic DNA modifications on cytosine”.

What was measured:
Assay in all cases: DAPPL (digital affinity profiling via proximity ligation, sequencing); 10 mM Tris-HCl pH 7.5, 50 mM NaCl, 1 mM DTT, 4% glycerol, room temperature, 30 min; GST-TFs on glutathione beads, 16-mer random dsDNA library, 0.1% formaldehyde crosslink after washing; high values mean tight binding
[1] = molecular target: T1, FLI1 (Homo sapiens, UniProt Q01543 1-452); conditions: protein: recombinant; tags: N-terminal GST; dsDNA, one strand shown
T1 sequence: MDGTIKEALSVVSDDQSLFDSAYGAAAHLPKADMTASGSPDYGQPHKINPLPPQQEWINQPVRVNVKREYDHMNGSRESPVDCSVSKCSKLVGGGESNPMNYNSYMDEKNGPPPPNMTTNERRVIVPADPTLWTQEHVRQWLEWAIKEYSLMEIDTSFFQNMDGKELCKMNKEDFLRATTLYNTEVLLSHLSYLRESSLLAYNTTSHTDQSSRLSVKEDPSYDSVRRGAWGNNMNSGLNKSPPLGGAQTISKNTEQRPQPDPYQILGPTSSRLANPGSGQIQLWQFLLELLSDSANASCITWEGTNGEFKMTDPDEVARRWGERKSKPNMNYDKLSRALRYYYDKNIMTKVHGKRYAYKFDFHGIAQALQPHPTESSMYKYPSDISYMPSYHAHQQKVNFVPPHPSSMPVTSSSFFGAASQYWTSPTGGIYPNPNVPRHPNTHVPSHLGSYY
In short: (§1)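 Beads coated with glutathione captured GST-fused human transcription factors that had been expressed in yeast, and the factors were then given DNA barcodes and pooled with a tag-only sample. The pools were incubated with 200 nmole of a random double-stranded 16-mer DNA library in Tris/NaCl/DTT/glycerol buffer for 30 min at room temperature, washed, crosslinked with 0.1% formaldehyde and proximity-ligated with BsaI/T4 ligase at 37 °C for 1 h. PCR amplification and Illumina NextSeq500 sequencing came last. Binding signal is each hexamer's read frequency for a factor divided by its frequency for the tag-only sample.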

[2] = molecular target: T2, ELK1 (Homo sapiens, UniProt P19419 1-428); conditions: protein: recombinant; tags: N-terminal GST; dsDNA, one strand shown
T2 sequence: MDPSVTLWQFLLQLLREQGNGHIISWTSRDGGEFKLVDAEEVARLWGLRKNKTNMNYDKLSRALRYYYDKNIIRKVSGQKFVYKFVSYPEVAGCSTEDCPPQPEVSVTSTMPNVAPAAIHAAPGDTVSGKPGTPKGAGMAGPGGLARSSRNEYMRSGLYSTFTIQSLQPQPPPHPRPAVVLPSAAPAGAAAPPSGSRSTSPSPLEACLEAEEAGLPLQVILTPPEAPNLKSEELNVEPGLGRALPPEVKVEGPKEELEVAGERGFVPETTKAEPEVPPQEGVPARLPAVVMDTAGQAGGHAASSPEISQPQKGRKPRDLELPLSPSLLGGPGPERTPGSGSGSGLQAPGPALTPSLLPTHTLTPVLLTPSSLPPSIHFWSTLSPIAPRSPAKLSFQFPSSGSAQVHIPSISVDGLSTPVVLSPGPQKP
In short: as §1

[3] = molecular target: T3, GABPA (Homo sapiens, UniProt Q06546 1-454); conditions: protein: recombinant; tags: N-terminal GST; dsDNA, one strand shown
T3 sequence: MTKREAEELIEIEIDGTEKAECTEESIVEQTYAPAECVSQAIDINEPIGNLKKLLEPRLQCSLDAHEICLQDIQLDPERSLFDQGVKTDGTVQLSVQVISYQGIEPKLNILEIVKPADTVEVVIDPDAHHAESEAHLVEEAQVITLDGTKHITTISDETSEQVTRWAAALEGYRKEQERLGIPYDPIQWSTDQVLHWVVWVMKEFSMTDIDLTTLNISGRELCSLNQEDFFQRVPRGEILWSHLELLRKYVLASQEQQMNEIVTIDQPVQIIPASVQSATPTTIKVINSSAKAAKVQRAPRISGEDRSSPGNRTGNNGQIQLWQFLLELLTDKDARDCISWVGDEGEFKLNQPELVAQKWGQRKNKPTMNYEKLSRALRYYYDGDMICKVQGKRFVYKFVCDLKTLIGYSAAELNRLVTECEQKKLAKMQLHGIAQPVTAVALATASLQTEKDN
In short: as §1

[4] = molecular target: T4, ERG (Homo sapiens, UniProt P11308 1-479); conditions: protein: recombinant; tags: N-terminal GST; dsDNA, one strand shown
T4 sequence: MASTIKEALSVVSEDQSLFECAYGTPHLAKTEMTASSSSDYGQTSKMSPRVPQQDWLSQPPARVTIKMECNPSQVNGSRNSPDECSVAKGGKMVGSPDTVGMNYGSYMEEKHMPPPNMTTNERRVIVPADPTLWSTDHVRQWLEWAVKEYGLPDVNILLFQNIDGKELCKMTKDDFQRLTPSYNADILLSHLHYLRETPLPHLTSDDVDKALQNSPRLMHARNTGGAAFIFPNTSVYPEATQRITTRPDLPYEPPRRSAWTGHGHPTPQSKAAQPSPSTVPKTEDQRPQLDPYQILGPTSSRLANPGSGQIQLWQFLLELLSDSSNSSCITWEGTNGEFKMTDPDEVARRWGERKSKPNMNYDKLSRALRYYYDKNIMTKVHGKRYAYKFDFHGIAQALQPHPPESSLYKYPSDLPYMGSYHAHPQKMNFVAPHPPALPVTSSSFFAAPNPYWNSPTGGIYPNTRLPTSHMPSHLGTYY
In short: as §1

[5] = molecular target: ELF1 (Homo sapiens, UniProt P32519 1-619); conditions: protein: recombinant; tags: N-terminal GST; dsDNA, one strand shown
ELF1, sequence (P32519 whole entry): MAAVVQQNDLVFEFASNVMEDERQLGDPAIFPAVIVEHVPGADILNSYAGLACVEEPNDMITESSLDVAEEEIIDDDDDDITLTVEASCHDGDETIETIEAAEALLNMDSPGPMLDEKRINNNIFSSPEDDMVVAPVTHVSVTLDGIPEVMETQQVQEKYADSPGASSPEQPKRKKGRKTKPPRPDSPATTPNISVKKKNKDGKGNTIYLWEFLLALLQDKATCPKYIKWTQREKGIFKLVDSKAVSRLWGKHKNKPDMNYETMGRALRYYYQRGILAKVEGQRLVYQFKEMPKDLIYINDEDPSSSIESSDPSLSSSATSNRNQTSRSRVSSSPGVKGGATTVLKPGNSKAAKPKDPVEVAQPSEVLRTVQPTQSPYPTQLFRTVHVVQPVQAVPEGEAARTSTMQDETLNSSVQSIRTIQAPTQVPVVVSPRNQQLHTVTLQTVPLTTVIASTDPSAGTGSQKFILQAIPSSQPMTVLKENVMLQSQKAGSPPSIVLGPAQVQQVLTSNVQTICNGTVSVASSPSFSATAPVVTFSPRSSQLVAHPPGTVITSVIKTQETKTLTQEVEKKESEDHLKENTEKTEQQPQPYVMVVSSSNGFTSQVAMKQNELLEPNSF
In short: as §1

[6] = molecular target: T5, EHF (Homo sapiens, UniProt Q9NZC4 1-300); conditions: protein: recombinant; tags: N-terminal GST; dsDNA, one strand shown
T5 sequence: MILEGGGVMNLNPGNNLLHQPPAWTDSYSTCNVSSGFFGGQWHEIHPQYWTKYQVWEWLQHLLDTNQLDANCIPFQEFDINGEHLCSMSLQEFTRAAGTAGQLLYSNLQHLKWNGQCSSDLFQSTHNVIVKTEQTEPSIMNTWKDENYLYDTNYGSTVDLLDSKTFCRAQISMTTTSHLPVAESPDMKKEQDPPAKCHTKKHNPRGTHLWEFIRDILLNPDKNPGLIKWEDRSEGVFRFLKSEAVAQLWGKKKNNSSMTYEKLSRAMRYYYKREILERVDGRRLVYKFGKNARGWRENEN
In short: as §1

[7] = molecular target: SPI1 (Homo sapiens, UniProt P17947 1-270); conditions: protein: recombinant; tags: N-terminal GST; dsDNA, one strand shown
In short: as §1

[8] = molecular target: SPIB (Homo sapiens, UniProt Q01892 1-262); conditions: protein: recombinant; tags: N-terminal GST; dsDNA, one strand shown
SPIB, sequence (Q01892 whole entry): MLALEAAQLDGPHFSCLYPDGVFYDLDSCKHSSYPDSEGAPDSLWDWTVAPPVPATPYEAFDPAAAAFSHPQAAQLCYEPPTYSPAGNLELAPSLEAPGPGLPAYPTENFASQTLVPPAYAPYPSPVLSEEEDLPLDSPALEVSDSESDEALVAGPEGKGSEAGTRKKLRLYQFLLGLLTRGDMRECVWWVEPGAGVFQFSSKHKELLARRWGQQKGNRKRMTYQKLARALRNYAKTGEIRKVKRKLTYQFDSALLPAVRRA
In short: as §1

[9] = molecular target: T6, ELK3 (Homo sapiens, UniProt P41970 1-407); conditions: protein: recombinant; tags: N-terminal GST; dsDNA, one strand shown
T6 sequence: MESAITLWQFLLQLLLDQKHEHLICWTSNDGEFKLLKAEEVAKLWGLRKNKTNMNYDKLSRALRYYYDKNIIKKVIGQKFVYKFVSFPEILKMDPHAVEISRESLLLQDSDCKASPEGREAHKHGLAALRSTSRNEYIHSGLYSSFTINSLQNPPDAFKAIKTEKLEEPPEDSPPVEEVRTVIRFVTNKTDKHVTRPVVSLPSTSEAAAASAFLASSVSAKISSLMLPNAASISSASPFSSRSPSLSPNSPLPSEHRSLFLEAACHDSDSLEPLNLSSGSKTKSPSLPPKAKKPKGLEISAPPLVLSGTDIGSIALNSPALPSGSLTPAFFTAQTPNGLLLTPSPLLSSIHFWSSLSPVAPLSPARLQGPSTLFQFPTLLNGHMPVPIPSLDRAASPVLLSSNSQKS
In short: as §1

[10] = molecular target: T7, FEV (Homo sapiens, UniProt Q99581 1-238); conditions: protein: recombinant; tags: N-terminal GST; dsDNA, one strand shown
T7 sequence: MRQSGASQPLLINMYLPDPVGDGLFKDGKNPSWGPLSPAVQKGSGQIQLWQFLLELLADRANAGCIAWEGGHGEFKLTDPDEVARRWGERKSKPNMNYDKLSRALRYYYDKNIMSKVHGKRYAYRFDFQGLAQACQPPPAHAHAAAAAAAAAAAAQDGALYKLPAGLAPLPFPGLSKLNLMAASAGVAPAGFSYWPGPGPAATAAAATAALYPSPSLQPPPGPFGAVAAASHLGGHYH
In short: as §1

[11] = molecular target: ETV5 (Homo sapiens, UniProt P41161 1-510); conditions: protein: recombinant; tags: N-terminal GST; dsDNA, one strand shown
ETV5, sequence (P41161 whole entry): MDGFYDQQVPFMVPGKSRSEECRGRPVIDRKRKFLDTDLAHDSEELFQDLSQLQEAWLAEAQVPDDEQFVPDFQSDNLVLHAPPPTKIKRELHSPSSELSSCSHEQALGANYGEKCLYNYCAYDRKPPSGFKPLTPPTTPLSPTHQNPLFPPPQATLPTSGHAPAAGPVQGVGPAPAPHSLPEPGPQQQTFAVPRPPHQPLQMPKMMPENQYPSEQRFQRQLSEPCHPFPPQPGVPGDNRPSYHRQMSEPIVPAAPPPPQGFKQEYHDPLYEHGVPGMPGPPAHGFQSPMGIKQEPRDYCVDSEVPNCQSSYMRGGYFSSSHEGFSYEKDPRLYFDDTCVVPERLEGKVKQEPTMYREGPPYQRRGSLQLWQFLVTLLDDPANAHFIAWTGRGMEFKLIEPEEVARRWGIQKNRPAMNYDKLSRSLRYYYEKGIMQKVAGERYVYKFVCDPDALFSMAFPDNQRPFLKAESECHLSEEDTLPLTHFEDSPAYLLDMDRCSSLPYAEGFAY
In short: as §1

[12] = molecular target: HSF1 (Homo sapiens, UniProt Q00613 1-529); conditions: protein: recombinant; tags: N-terminal GST; chain copies: 3; dsDNA, one strand shown
HSF1, sequence (Q00613 whole entry): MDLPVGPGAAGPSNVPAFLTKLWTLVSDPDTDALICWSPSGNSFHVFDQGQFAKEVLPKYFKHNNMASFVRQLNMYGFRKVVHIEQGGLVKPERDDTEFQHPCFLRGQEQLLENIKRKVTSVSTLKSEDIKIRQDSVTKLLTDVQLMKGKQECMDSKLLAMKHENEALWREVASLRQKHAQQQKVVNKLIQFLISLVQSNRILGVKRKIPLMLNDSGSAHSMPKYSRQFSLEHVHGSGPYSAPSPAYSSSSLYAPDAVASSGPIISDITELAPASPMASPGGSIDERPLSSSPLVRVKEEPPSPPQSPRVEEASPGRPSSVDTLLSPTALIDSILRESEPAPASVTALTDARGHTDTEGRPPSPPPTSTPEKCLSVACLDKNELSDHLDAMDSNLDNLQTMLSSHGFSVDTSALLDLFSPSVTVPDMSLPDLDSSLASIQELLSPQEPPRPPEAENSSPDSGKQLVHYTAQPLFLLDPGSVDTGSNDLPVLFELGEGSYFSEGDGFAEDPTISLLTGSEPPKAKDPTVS
In short: as §1

[13] = molecular target: T8, SPIC (Homo sapiens, UniProt Q8N5J4 1-248); conditions: protein: recombinant; tags: N-terminal GST; dsDNA, one strand shown
T8 sequence: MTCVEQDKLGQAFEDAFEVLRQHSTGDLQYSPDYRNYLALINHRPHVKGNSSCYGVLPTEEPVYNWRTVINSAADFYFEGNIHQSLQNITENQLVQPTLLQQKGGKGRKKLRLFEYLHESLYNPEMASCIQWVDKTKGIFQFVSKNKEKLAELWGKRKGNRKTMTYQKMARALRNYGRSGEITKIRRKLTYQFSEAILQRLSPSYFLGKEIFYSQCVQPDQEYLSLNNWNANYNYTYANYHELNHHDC
In short: as §1

[14] = molecular target: ELF4 (Homo sapiens, UniProt Q99607 1-663); conditions: protein: recombinant; tags: N-terminal GST; dsDNA, one strand shown
ELF4, sequence (Q99607 whole entry): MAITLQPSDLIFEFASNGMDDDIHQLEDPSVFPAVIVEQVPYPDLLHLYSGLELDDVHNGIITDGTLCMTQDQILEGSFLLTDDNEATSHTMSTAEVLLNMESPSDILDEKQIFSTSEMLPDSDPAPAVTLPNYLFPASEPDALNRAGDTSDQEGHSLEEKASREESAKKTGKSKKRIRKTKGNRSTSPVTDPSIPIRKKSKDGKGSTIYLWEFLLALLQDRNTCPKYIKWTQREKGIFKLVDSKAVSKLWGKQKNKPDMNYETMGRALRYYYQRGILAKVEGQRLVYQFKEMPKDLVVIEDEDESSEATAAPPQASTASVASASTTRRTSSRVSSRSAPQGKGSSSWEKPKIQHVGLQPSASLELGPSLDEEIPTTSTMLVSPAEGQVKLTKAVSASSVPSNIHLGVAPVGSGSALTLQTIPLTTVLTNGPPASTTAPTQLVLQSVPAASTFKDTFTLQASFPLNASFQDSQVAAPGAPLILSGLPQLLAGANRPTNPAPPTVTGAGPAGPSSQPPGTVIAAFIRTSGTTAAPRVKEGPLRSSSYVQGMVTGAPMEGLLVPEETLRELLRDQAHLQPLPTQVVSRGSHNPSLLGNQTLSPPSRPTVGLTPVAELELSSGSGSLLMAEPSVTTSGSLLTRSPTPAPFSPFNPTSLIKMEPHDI
In short: as §1

[15] = molecular target: T9, ELK4 (Homo sapiens, UniProt P28324-2 1-405); conditions: protein: recombinant; tags: N-terminal GST; dsDNA, one strand shown
T9 sequence: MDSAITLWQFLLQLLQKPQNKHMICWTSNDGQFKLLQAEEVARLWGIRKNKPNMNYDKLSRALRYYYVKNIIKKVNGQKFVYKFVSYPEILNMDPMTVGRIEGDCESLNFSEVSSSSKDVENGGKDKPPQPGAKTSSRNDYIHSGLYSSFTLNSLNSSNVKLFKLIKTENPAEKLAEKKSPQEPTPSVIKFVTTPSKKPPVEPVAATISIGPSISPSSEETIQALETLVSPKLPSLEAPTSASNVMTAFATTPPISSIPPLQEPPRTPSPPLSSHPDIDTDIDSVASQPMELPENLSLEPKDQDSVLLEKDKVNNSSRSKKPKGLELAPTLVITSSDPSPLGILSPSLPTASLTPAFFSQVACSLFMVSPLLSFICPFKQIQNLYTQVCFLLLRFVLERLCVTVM
In short: as §1

[16] = molecular target: T10, ETV2 (Homo sapiens, UniProt O00321 1-342); conditions: protein: recombinant; tags: N-terminal GST; dsDNA, one strand shown
T10 sequence: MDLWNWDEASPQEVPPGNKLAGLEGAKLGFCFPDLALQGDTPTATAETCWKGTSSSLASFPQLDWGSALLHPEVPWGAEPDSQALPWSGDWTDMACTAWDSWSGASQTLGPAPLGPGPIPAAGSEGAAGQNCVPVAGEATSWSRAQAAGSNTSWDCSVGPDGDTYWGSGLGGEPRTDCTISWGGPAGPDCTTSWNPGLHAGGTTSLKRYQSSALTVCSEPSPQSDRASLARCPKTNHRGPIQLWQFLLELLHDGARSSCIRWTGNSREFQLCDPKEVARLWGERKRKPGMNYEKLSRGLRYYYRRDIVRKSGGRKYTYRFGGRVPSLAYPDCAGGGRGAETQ
In short: as §1

[17] = molecular target: T11, ELF3 (Homo sapiens, UniProt P78545 1-371); conditions: protein: recombinant; tags: N-terminal GST; dsDNA, one strand shown
T11 sequence: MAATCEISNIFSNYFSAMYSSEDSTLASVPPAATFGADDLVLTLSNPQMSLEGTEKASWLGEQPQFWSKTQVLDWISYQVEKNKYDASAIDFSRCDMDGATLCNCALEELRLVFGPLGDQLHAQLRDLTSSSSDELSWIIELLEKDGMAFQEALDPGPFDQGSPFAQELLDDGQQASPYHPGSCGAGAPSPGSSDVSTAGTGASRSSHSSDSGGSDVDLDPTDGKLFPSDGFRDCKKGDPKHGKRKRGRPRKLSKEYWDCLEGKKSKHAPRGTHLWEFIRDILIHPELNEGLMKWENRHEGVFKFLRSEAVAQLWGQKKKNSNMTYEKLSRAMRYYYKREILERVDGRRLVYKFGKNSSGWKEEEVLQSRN
In short: as §1

[18] = molecular target: CRX (Homo sapiens, UniProt O43186 1-299); conditions: protein: recombinant; tags: N-terminal GST; dsDNA, one strand shown
CRX, sequence (O43186 whole entry): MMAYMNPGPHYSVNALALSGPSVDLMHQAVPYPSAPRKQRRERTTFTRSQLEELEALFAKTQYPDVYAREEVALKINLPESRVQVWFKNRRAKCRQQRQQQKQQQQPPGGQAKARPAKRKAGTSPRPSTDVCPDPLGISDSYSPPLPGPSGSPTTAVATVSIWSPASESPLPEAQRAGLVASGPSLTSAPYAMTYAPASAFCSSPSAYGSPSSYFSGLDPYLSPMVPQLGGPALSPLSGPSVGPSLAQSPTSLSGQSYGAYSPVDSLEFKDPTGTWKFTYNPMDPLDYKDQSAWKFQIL
In short: as §1

[19] = molecular target: ETV1 (Homo sapiens, UniProt P50549 1-477); conditions: protein: recombinant; tags: N-terminal GST; dsDNA, one strand shown
ETV1, sequence (P50549 whole entry): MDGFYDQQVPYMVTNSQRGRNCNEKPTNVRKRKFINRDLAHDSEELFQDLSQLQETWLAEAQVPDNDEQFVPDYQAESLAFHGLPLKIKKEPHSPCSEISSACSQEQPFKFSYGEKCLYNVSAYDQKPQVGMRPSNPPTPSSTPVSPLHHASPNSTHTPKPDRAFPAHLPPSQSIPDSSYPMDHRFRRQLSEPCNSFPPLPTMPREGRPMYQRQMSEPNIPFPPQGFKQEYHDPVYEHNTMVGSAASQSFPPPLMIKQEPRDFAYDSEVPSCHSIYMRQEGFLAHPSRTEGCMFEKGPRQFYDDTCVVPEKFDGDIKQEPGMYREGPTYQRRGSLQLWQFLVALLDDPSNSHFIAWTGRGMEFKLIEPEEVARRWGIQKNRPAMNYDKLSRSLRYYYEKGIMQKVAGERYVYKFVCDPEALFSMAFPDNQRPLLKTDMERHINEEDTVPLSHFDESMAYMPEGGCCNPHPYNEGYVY
In short: as §1

## CTATTC
[1]
  binding signal: 1.33 fold enrichment (6-mer frequency, TF over GST control)
[2]
  binding signal: 1.34 fold enrichment (6-mer frequency, TF over GST control)
[3]
  binding signal: 1.34 fold enrichment (6-mer frequency, TF over GST control)
[4]
  binding signal: 1.35 fold enrichment (6-mer frequency, TF over GST control)
[5]
  binding signal: 1.42 fold enrichment (6-mer frequency, TF over GST control)
[6]
  binding signal: 1.42 fold enrichment (6-mer frequency, TF over GST control)
[7]
  binding signal: 1.29 fold enrichment (6-mer frequency, TF over GST control)
[8]
  binding signal: 1.23 fold enrichment (6-mer frequency, TF over GST control)
[9]
  binding signal: 1.13 fold enrichment (6-mer frequency, TF over GST control)
[10]
  binding signal: 1.28 fold enrichment (6-mer frequency, TF over GST control)
[11]
  binding signal: 1.35 fold enrichment (6-mer frequency, TF over GST control)
[12]
  binding signal: 1.57 fold enrichment (6-mer frequency, TF over GST control)
[13]
  binding signal: 1.49 fold enrichment (6-mer frequency, TF over GST control)
[14]
  binding signal: 1.26 fold enrichment (6-mer frequency, TF over GST control)
[15]
  binding signal: 1.32 fold enrichment (6-mer frequency, TF over GST control)
[16]
  binding signal: 1.37 fold enrichment (6-mer frequency, TF over GST control)
[17]
  binding signal: 1.38 fold enrichment (6-mer frequency, TF over GST control)
[18]
  binding signal: 1.16 fold enrichment (6-mer frequency, TF over GST control)
[19]
  binding signal: 1.28 fold enrichment (6-mer frequency, TF over GST control)
